Assay results as given in article PMC4552634, “A New Set of Chemical Starting Points with Plasmodium falciparum Transmission-Blocking Potential for Antimalarial Drug Discovery” (PLoS ONE, 2015).
The whole screen tested about 13,000 compounds, of which about 3,200 (25%) showed an effect of 50% or more. Some of the results follow.

Tested on: P. falciparum stage V gametocytes
Set-up: BacTiter-Glo ATP luminescence viability of purified stage V gametocytes in 384-well plates, per cent inhibition versus DMSO
Settings: 48 h, 5 µM; inhibitor

| SMILES | % Inhibition |
| --- | --- |
| NC(=NCCc1ccc(Cl)cc1)c1ccc(Cl)c(Cl)c1 [TCMDC-137459] | -9.34% |
| COc1cccc2cc(C(=O)N[C@@H](CC(C)C)C(=O)Nc3cc(F)ccc3Br)oc12 [TCMDC-135547] | 2.093% |
| COc1cc(CNC(=S)NN=C(C)c2ccccn2)cc(OC)c1OC [TCMDC-137900] | 55.54% |
| Cc1cc(C2CCN(CCCCNC(=O)c3ccc(NC(=O)c4ccc(Cl)cc4)cc3)CC2)c(C)cc1OC(C)C [TCMDC-138309] | 96.15% |
| COc1ccc(C(=O)CCC(=O)N(CCC2CCCN2C)Cc2ccc(-c3ccc(CNCCc4ccc(S(C)(=O)=O)cc4)cn3)cc2)cc1F (stereo not drawn) [TCMDC-141513] | -2.666% |
| CC(=O)c1ccc(N2CCN(CCC3(c4ccc(Cl)c(Cl)c4)COCN(C(=O)c4ccccc4)C3)CC2)cc1 (stereo not drawn) [TCMDC-141761] | 30.09% |
| CN(Cc1cccc(C#N)c1)C1CCN(c2cc(NC(=O)c3cccc(F)c3)ccn2)CC1 [TCMDC-134972] | 21.14% |
| CC(=O)N(Cc1nc(-c2cc(Cl)c(Cl)s2)cs1)c1c(C)cccc1C [TCMDC-135640] | -42.77% |
| CCCCCCOc1ccc(C(=O)NCCCC2CCN(CCCCCNC(=O)C=Cc3ccc(Cl)c(Cl)c3)CC2)cc1 [TCMDC-139575] | 7.423% |
| CCn1c(-c2nonc2N)nc2c(-c3cccc(NC(=O)Nc4cccc(C(F)(F)F)c4)c3)ncc(OCCCN)c21 [TCMDC-136178] | 94.17% |
| COc1ccc(NC(=O)/C=C/c2ccc(Cl)c(Cl)c2)cc1N1CCN(C)CC1 [TCMDC-139042] | -34.01% |
| CN1CCN=C1c1ccc(NC(=O)Nc2ccc(C3=NCCN3C)cc2)cc1 [TCMDC-137204] | 15.96% |
| CCCCNC(=O)[C@H](Cc1ccccc1)NC(=O)c1ccc(O)c(-c2ccc(Cl)c(Cl)c2)c1 [TCMDC-140840] | 16.49% |
| CC(Nc1ccc2c(c1)OCCO2)C(=O)Nc1cc(C(F)(F)F)ccc1N1CCOCC1 (stereo not drawn) [TCMDC-124859] | -69.42% |
| Cc1cccc(-c2nc(Nc3ccncc3)c3cc(N(C)C)ccc3n2)n1 [TCMDC-135308] | 101.1% |
| O=C(NCC1CCN(Cc2cccc(C(F)(F)F)c2)C1)c1cc(-c2cccc(C(F)(F)F)c2)cs1 (stereo not drawn) [TCMDC-134483] | 53.9% |
| O=S(=O)(NCCN1CCCC1)c1ccc(-c2ccc(CNCc3ccccc3)cc2)cc1F [TCMDC-132236] | 50.96% |
| CN1CCC(C(=O)Nc2ccc(-c3ccc(-c4nc5ccccc5[nH]4)s3)cc2)CC1 [TCMDC-132179] | 54.96% |
| COc1cccc(CNC(=O)[C@H]2CNCCN2C(=O)CCCc2ccccc2)c1 [TCMDC-141271] | 37.6% |
| CCCc1cc(NCC)nc(Nc2ccc(C)cc2)n1 [TCMDC-134013] | -22.6% |
| Cc1ccc(NC(=O)c2cc(Br)cc(N3CCCN(C)CC3)c2)cc1F [TCMDC-135143] | -89.56% |
| OCC1CCCCN1Cc1cccc(-c2cccc(-c3nc4ccccc4[nH]3)c2)c1 (stereo not drawn) [TCMDC-133835] | -3.731% |
| O=C(Nc1ccc(C(F)(F)F)cc1)NC1CCN(c2ccnc3cc(Cl)ccc23)C1 (stereo not drawn) [TCMDC-133405] | -22.97% |

| SMILES | % Inhibition |
| --- | --- |
| CC(C)(C)c1ccc(CNC(=O)c2cc(CNC3CCNCC3)ccc2O)cc1 [TCMDC-140775] | 70.98% |
| COc1ccc(N2CCN(c3nc(N)c4cc(OC)c(OC)cc4n3)CC2C)cc1 (stereo not drawn) [TCMDC-131887] | -85.18% |
| COc1cc(C(=O)NCCCN2CCN(c3cccc(Cl)c3)CC2)ccc1-c1cc2cc(Cl)c(Cl)cc2[nH]1 [TCMDC-139622] | 6.24% |
| Cc1nc(SCC(=O)N2CCCC2=O)c2c(C)c(C)sc2n1 [TCMDC-123558] | 5.306% |
| C[C@@H](N=C(Nc1ccc(C#N)cc1O)Nc1ccccc1Cl)c1ccc(Br)cc1 [TCMDC-140257] | -91.02% |
| CC(C)(C)c1ccc(CNC(=O)COc2ccc(-c3nnc(-c4cccc([N+](=O)[O-])c4)o3)cc2[N+](=O)[O-])cc1 [TCMDC-134986] | -5.433% |
| O=C(NC1CCCc2ccccc21)C1CCCN(C(=O)c2ccc(O)c(-c3ccc(Cl)c(Cl)c3)c2)C1 (stereo not drawn) [TCMDC-140890] | 19.76% |
| CO/N=C(\C)c1ccc2c(c1)CCN(CCC1CCC(NC(=O)/C=C/c3ccc(F)cc3)CC1)CC2 (stereo not drawn) [TCMDC-139922] | -74.19% |
| O=C(NC1CCN(CC2(c3ccc(Cl)cc3)CCC2)CC1)c1ccn[nH]1 [TCMDC-124830] | 58.08% |
| N=C(N)CCN(Cc1ccc(Cl)cc1)c1ccc(Cl)cc1 [TCMDC-131840] | 54.29% |
| CCOc1c(Br)cc(Br)cc1CNCCCCNc1nc2ccccc2[nH]1 [TCMDC-139968] | 0.6072% |
| CS(=O)(=O)c1ccc(CCNCc2ccc(-c3cccc(-c4nc5ccccc5[nH]4)c3)cc2)cc1.O=C(O)C(F)(F)F [TCMDC-132558] | 87.75% |
| CCCCCCCCn1ccc(=N)cc1 [TCMDC-125630] | 13.04% |
| COC(=O)c1cc(C(O)CNC(C)CCCc2ccccc2)ccc1O (stereo not drawn) [TCMDC-131241] | -5.82% |
| Cc1cc(-c2ccc(CNC3CCN(C)CC3)cc2)ccc1S(=O)(=O)NCc1ccccc1 [TCMDC-132474] | 44.56% |
| CC(C)N1CCN(C(=O)c2ccc(CN(C)CCCN3CCN(c4cccc(Cl)c4Cl)CC3)s2)CC1 [TCMDC-136526] | 84.79% |
| Oc1ccc(-c2cc(COc3ccccc3C(F)(F)F)c(C3=CCNCC3)cc2COc2ccccc2C(F)(F)F)cc1 [TCMDC-134520] | 89.52% |
| COc1ccc2ncc(F)c(CCN3CCC(CNCc4cccc5c4OCO5)CC3)c2n1 [TCMDC-135851] | -2.329% |
| CC(=O)N(C)c1cccc(C(=O)Nc2cccc(-c3cccc(-c4nc5c(C)cccc5[nH]4)c3)c2)c1 [TCMDC-137071] | 44.44% |
| CN(C)Cc1ccc(-c2cccc(NC(=O)c3cccc(Cl)c3)c2)cc1 [TCMDC-132644] | -4.056% |
| Cc1cc(N(C)C)nc(Nc2ccc(NC(=O)Nc3ccccc3)cc2)n1 [TCMDC-124961] | -7.652% |
| O=C(/C=C/c1ccc(Cl)c(Cl)c1)NCCCCCN1CCC(NC(=O)Nc2cccc(F)c2)CC1 [TCMDC-135704] | -72.87% |
